Activity calls are given as the source filed them. Rule for the calls: active = hit-call score of the fitted dose curve at least 0.9, where 1 is the maximum; inactive = score below 0.9.
Assay: ATG_EGR_CIS: Attagene CIS-FACTORIAL HepG2 Assay for human Early Growth Response 1 (EGR1) (AID 2282938)
Conditions: HepG2 Attagene CIS-FACTORIAL EGR reporter mRNA; actives raise or lower the signal
Summary of the method: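 HepG2, transient MRTU transfection (cis promoters), 24 h compound. RNA → RT (oligo-dT) → PCR → 6-FAM labelling → HpaI cut → CE fluorescence. Bidirectional fit, DMSO baseline.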

SMILES	AC50	outcome
Cc1[nH]cnc1C[C@H]1CCc2c(C)c3ccccc3n2C1=O	29.7 µM (active)	
CC(C)CCCCCCCOC(=O)CCCCC(=O)OCCCCCCCC(C)C		inactive
O=P(OC(CCl)CCl)(OC(CCl)CCl)OC(CCl)CCl	63.5 µM (active)	
CN(C)c1ccc(Cc2ccc(N(C)C)cc2)cc1	25.6 µM (active)	
CC(C)=CCCC(C)=CC=O	100 µM (active)	
COC(=O)c1ccccc1O		inactive
O=C1CCC(N2C(=O)c3ccccc3C2=O)C(=O)N1 (centres undefined)		inactive
CC(C)CC(C)(O)C#CC(C)(O)CC(C)C (centres undefined)		inactive
CCC(C)(C)C(=O)O[C@H]1C[C@@H](C)C=C2C=C[C@H](C)[C@H](CC[C@@H]3C[C@@H](O)CC(=O)O3)[C@H]21		inactive
CC(C)(O)c1coc(S(=O)(=O)NC(=O)Nc2c3c(cc4c2CCC4)CCC3)c1		inactive
O=C(OC[C@H]1O[C@@H](OC(=O)c2cc(O)c(O)c(OC(=O)c3cc(O)c(O)c(O)c3)c2)[C@H](OC(=O)c2cc(O)c(O)c(OC(=O)c3cc(O)c(O)c(O)c3)c2)[C@@H](OC(=O)c2cc(O)c(O)c(OC(=O)c3cc(O)c(O)c(O)c3)c2)[C@@H]1OC(=O)c1cc(O)c(O)c(OC(=O)c2cc(O)c(O)c(O)c2)c1)c1cc(O)c(O)c(OC(=O)c2cc(O)c(O)c(O)c2)c1		inactive
Cn1cnc([N+](=O)[O-])c1Sc1ncnc2nc[nH]c12		inactive
O=C(O)CC(O)C(=O)O (centres undefined)		inactive
CC[C@H](C)C(=O)O[C@H]1C[C@@H](C)C=C2C=C[C@H](C)[C@H](CC[C@@H]3C[C@@H](O)CC(=O)O3)[C@H]21		inactive
O=c1n(CC2CO2)c(=O)n(CC2CO2)c(=O)n1CC1CO1 (centres undefined)	100 µM (active)	
COCCOc1cc2cc(C(=O)NC3CCN(C(C)C)CC3)n(CC(=O)Nc3ccc(Cl)cn3)c2cn1	123 µM (active)	
CC(C)=CCC/C(C)=C/CO		inactive
CCOC(=O)CC(CC(=O)OCC)(OC(C)=O)C(=O)OCC		inactive
Cc1ccc(C)c(O)c1		inactive
CCCCCCCCCCCCCCCO		inactive
CC[C@H]1OC(=O)[C@H](C)[C@@H](O[C@H]2C[C@@](C)(OC)[C@@H](O)[C@H](C)O2)[C@H](C)[C@@H](O[C@@H]2O[C@H](C)C[C@H](N(C)C)[C@H]2O)[C@](C)(O)C[C@@H](C)C(=O)[C@H](C)[C@@H](O)[C@]1(C)O		inactive
CC(C)CCO		inactive
CC(C)CCCCCCOC(=O)c1ccc(C(=O)OCCCCCCC(C)C)c(C(=O)OCCCCCCC(C)C)c1		inactive
Cc1c(-c2cccnc2)c2ccccc2n1CCCCC(=O)O		inactive
CCCCC(CC)COC(=O)c1ccc(C(=O)OCC(CC)CCCC)cc1 (centres undefined)		inactive
CCCCCCCCO		inactive
O=C(O)CCN(C1(C(=O)NO)CCCC1)S(=O)(=O)c1ccc(Oc2ccc(F)cc2)cc1		inactive
COc1cccc(-c2ccc(/C=C\CN3CCCCCC3)cc2Cl)c1		inactive
CC(C)=CCC/C(C)=C\CO		inactive

Source: PubChem BioAssay (EPA / NIEHS)
